Screening data from PubChem BioAssay.
Many of the other results were omitted from the sample, so hits are more common in it than they were.
HttQ103 aggreg – qHTS Multiplex Assay to Identify Dual Action Probes in a Cell Model of Huntington: Aggregate Formation (GFP). AID 1688, 2009. 220,000 compounds, 1.1% hits. PC12 HttQ103-GFP aggregates, Acumen cytometry, 40 h. Potency, µM (top dose mostly 46.1 µM), most hits filed as inhibitors; further: nearly all actives have a fitted effect of over 60% in size
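Compounds (qHTS titration) were added to PC12 cells expressing an ecdysone-driven HTT exon 1 Q103–GFP fusion after induction with 100 nM tebufenozide. Aggregate formation was measured as GFP objects in cell lysates.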
PINK1 modulator – A Quantitative High throughput Screen to Identify Chemical Modulators of PINK1 Expression; PINK1 immunofluorescence, high-content cytometry, 24 h; Potency, µM (titrated, usually from 76.6 µM), usual class: activators; 410,000 compounds, 0.2% hits; active means well fitted activation curve with a large enough effect; inconclusive means small, poorly fitted or top-dose-only effect; cell line not stated here; further: nearly all actives have a fitted effect of over 65% in size
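Compound titrations (5 concentrations, 24 h) on a stable cell line; DMSO and CCCP controls. Endpoint: fixed-cell PINK1 immunofluorescence with mitochondrial, cell and nuclear markers, scanned by microplate cytometer.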
HTT ATP protect – qHTS Multiplex Assay to Identify Dual Action Probes in a Cell Model of Huntington: Cytoprotection (ATP). PC12 HTT-Q103 induced, cytoprotection, ATP luminescence, 40 h. Potency, µM (series often up to 56.4 µM), hits mostly activators. 230,000 compounds, 0.14% hits. AID 1471, 2008; further: nearly all actives have a fitted effect of over 45% in size
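Stable PC12 Q103-GFP cells in serum-supplemented, phenol red-free DMEM; induction by tebufenozide at 100 nM final; compound dose series; cell viability quantified luminescently from ATP.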
PTAP TSG101 blk – qHTS Assay for Iinhibitors of HIV-1 Budding by Blocking the Interaction of PTAP/TSG101; Fluorescence polarization, FITC-PTAP peptide / Tsg101 binding; Potency, µM (titrated, usually from 115 µM), hits mostly inhibitors; 340,000 tested, under 10 active; AID 493005, 2010; active means well fitted inhibition curve with a large enough effect in the main read-out, with a control signal flat, not every such curve was filed as active; inconclusive means small, poorly fitted or top-dose-only effect, or effect the other way, or a change in a side signal; inactive means no such curve, though single readings can be large or run the other way
Target sequence (Q99816 whole entry, looked up): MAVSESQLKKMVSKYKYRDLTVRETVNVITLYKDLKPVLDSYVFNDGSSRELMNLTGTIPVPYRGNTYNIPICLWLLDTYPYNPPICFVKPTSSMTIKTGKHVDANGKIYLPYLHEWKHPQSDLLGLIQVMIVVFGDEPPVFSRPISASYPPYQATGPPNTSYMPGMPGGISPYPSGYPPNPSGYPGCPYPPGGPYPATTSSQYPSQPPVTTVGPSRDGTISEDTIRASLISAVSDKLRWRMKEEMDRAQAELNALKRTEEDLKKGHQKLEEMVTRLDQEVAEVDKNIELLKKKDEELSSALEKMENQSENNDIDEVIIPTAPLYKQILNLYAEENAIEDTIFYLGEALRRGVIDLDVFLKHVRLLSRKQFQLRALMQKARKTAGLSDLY
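Tsg101 binding domain (10 uM final) was mixed with compound and a FITC-labeled PTAP peptide (50 nM final) in HEPES pH 7.5 buffer with NaCl, Tween 20, EDTA and TCEP; fluorescence polarization was read after 20 min at r.t.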
Apoferritin bind – qHTS Assay for Identification of Novel General Anesthetics; 350,000 compounds, 0.074% hits; Ferritin light chain (Equus caballus), P02791; apoferritin/1-aminoanthracene competitive binding, fluorescence; Potency, µM (highest dose often 77.5 µM), hits mostly inhibitors; AID 485281, 2010; further: nearly all actives have a fitted effect of over 20% in size
Target sequence (P02791 2-175 limits assumed): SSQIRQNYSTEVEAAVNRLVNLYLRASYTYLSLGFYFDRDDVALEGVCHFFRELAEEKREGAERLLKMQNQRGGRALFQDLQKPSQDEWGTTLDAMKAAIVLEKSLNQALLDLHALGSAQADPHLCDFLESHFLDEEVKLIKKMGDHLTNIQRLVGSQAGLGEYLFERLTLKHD
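Horse-spleen apoferritin (10 uM) in 50% saturated 1-aminoanthracene in PBS was incubated 10 min at room temperature with compound. Fluorescence (ex 380, em 535 nm) was normalized to free and bound 1-AMA, with concentration-response fitted by a four-parameter Hill equation.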
Epigenetic derep – Quantitative High-Throughput Screen for Regulators of Epigenetic Control; murine LDR cells, GFP reporter derepression, 30 h; Potency, µM (doses to about 53.9 µM), usual class: activators; 280,000 compounds, 0.2% hits; further: nearly all actives have a fitted effect of over 60% in size
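GFP-positive cell count by laser-scanning cytometry (objects 20–120 um) after 30 h, 37 C compound exposure of murine LDR cells; reporter is CMV-GFP integrated at a silenced locus, inducible by HDAC or DNMT inhibitors.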
C127i cell count – Parental Cell Counter Screen Assay for Epigenetic Modulators: Hit Validation | shares compounds with Epigenetic derep | mouse c127i parental cells, fluorescent cell count, 30 h | Potency, µM, actives largely listed as activators | 60 compounds, 20% hits | AID 493065, 2011
HCC4017 tox – HCC4017 Cell Viability Secondary Assay for qHTS Assay for Epigenetic Modulators; shares compounds with Epigenetic derep; HCC4017 NSCLC viability, CellTiter-Glo ATP luminescence, 72 h; Potency, µM (top dose mostly 46.1 µM), usual class: cytotoxic; 45 compounds, 30% hits; AID 493071, 2011
H358 viab – H358 Cell Viability Secondary Assay for qHTS Assay for Epigenetic Modulators: Round 2 | AID 493074, 2011 | shares compounds with Epigenetic derep | 45 compounds, 30% hits | Potency, µM (titrated, usually from 46.1 µM), actives largely listed as cytotoxic | H358 NSCLC viability, ATP luminescence, 72 h
Hits are given with their value; - = inactive; ? = inconclusive; . = no result shown; ! = not active in a repeat; [ ] = remark or other dose. Unless noted, the call rests on the fitted dose curve; in most records, active means well fitted curve in the direction sought with a large enough effect; inconclusive means small, poorly fitted or top-dose-only effect, or another doubt; inactive means no such curve, though single readings can be large; an effect the other way counts as inactive or inconclusive.

SMILES	HttQ103 aggreg	PINK1 modulator	HTT ATP protect	PTAP TSG101 blk	Apoferritin bind	Epigenetic derep	others
CCC(/C=C1\Sc2ccc(OC)cc2N1CCO)=C\c1sc2ccc(OC)cc2[n+]1CCO	?	14.1µM	-[10 µM]	-	?	-
COCCNc1ccc(-c2nc(-c3ccncc3)no2)cc1[N+](=O)[O-]	.	-	.	.	-	-
Cc1cccc(C)c1NC(=O)C(C)c1ccc(-c2ccccc2)c(F)c1 (centres undefined)	17.8µM	-	-	-	-	-
Cc1ccc(C(c2nnnn2C2CCCCC2)N(C)C2CCCCC2)cc1 (centres undefined)	11µM	-	-	-	-	-
COc1ccc(N=Cc2c(O)n(-c3cccc(C)n3)c(=O)c3ccccc23)c(OC)c1	-[9.22 µM]	44.7µM	-[10 µM]	?	-	12.6µM
CC(=O)Oc1c(S(=O)(=O)c2ccccc2)c(C)nn1C(C)(C)C	-	-	-	-	-	-
CC(C)Nc1nnc(SCC(=O)c2c(N)n(Cc3ccccc3)c(=O)n(C)c2=O)s1	0.11µM	-	-	-	-	-
S=C1Cc2ccccc2N1	-[9.22 µM]	-	1.26µM	-	-	-
CCOC(=O)c1nnc(-c2ccc(C)cc2)nc1Oc1ccc(Cl)cc1Cl	-	-	-	-	?	-
Nc1c(-c2ccccc2)nc(Cl)nc1-c1ccccc1	-	-	-	-	-	-
CC[n+]1c(/C=C2/C=C(C)CC(C)C2)sc2ccccc21 (centres undefined)	-	?	-	-	-	-
N=c1n(CC(=O)c2ccc([N+](=O)[O-])cc2)c2ccccc2n1Cc1ccccc1Cl	-	-	.	-	-	?	C127i cell count=-;HCC4017 tox=13µM;H358 viab=?
Cc1ccc(C(=O)NNC(=O)C2CCN(S(=O)(=O)c3ccc(Cl)cc3)CC2)cc1	-	-	-[10 µM]	-	-	-
CCCCNc1c(-c2ccc(OC)c(SC3CCCCC3)c2)nc2ccc(C)cn12	.	?	.	-	.	.
O=C(O)c1ccc(S(=O)(=O)NC2CCCc3ccccc32)cc1 (centres undefined)	-	-	-	-	-	-
O=C(NC1CCCCC1)c1cccs1	-[9.22 µM]	-	-	-	12.6µM	-
COc1ccc(C(=O)NCC2Cc3c(F)ccc(-c4nc(C)cnc4C)c3O2)cc1F (centres undefined)	.	-	.	.	.	.
CC(=O)c1ccc(N2CCN(C(=S)Nc3ccc(Oc4ccccc4)cc3)CC2)cc1	12.6µM	-	-	-	-	-
Cc1cc(NC(=O)COC(=O)c2ccccc2OCCOc2ccccc2)ccc1Br	.	-	.	.	.	.
O=[N+]([O-])c1ccc(/C=N/NC(=S)Nc2ccc(Cl)cc2Cl)s1	-[9.22 µM]	-	-[10 µM]	-	-	22µM
COc1cccc(CNC(=O)c2c(OC)cc(=O)n3c2CCN(C(=O)C2CC=CCC2)CC3)c1 (centres undefined)	.	-	.	.	.	.
Cc1cc(C(=O)COc2cccc(-n3cnnn3)c2)c(C)n1-c1ccccc1	11.2µM	-	-	-	?	-
Cc1nnsc1S(=O)c1ccc(Cl)c(Cl)c1 (centres undefined)	.	-	.	-	-	.
Cc1cccc(NC(=S)NC(=O)C2CC2)c1	.	.	.	.	22.4µM	.
CC(C)c1c(C(=O)N(C)CC2CCCN(C)C2)cnn1-c1nccc(-c2cccs2)n1 (centres undefined)	.	-	.	.	.	.
SMILES	HttQ103 aggreg	PINK1 modulator	HTT ATP protect	PTAP TSG101 blk	Apoferritin bind	Epigenetic derep	others
Cc1c(C(=O)NCC2(N3CCOCC3)CCCCC2)cnn1-c1nccc(-c2ccccc2F)n1	.	-	.	.	.	.
O=C(NCc1ccccn1)c1cnn(-c2nccc(-c3cccs3)n2)c1C1CC1	.	-	.	.	.	.
CCC(/C=C1\Sc2ccc(OC)cc2N1CC)=C\c1sc2ccc(OC)cc2[n+]1CCCS(=O)(=O)[O-]	?	-	-	?	-	-
CCn1nc(C)c(C(=O)Nc2cc(Oc3ccc(Cl)cc3)cc([N+](=O)[O-])c2)c1C	-	10µM	-	-	?	-
CCOCCn1c(CN2CCN(c3cccc(Cl)c3)CC2)nc2c1c(=O)n(C)c(=O)n2C	-	-	-	-	-	-
O=C(N/C(=C/c1ccc(Cl)cc1)c1nc2ccccc2[nH]1)c1ccco1	-	-	-	-	-	-
Cc1c(C(=O)N2CCN(C(C)C)CC2)sc2ncnc(NCc3ccco3)c12	.	-	.	.	.	.
Cc1cc(/C=C/c2ccc3cc(N(C)C)ccc3[n+]2C)c(C)n1-c1ccccc1	.	.	.	.	-	22.4µM
c1ccc(OCc2nnc3n2N=C(c2ccccc2)CS3)cc1	-	-	-	-	?	-
O=C(Oc1c(CN2CCOCC2)cc(Cl)c2cccnc12)c1cccs1	1.3µM	-	-[10 µM]	-	-	?
C/C(=N\NC(=O)c1ccc(O)cc1)c1ccc2c(c1)Nc1ccccc1S2	-	-	-[10 µM]	-	-	-
Cc1ccccc1C(=O)NC(C)c1nnc2n1CCN(Cc1ccnc3ccccc13)CC2 (centres undefined)	.	-	.	.	.	.
COc1ccccc1C(=O)N[C@@H]1c2ccccc2C2(CCN(Cc3nccs3)CC2)[C@H]1OC	.	-	.	.	.	.
CCN1/C(=C/C(=O)c2ccco2)Sc2ccccc21	?	-	-	-	-	-
Cc1ccc(C(C)C)c(OCc2ccc(C(=O)N/N=C/c3cccc(O)c3O)cc2)c1	-	?	-[0.074 µM]	-	?	?	C127i cell count=-;HCC4017 tox=2µM;H358 viab=0.56µM
Cn1cccc1C(=O)Nc1nc(-c2ccccn2)cs1	13µM	-	-	-	-	?
COC(=O)c1cn([C@@H]2C[C@@H](C(=O)N3CCCCCC3)N(Cc3cc4ccccc4s3)C2)nn1	.	-	.	.	.	.
CCOC(=O)C1CCCCN1Cc1nc(N2CCN(C(C)=O)CC2)c2ccccc2n1 (centres undefined)	.	-	.	.	.	.
CCn1c(SCC(=O)Nc2sc3c(c2C#N)CCC(C(C)(C)C)C3)nnc1-c1ccco1 (centres undefined)	-	-	-	-	28µM	-
